SMN2 splice enh: qHTS Assay for Enhancers of SMN2 Splice Variant Expression | HEK293 SMN2-luciferase splicing reporter, luminescence, 30-36 h | Potency, µM (doses to about 46.1 µM), for inactives: top-dose activity change, positive = activation, hits mostly activators | actives 2.8% (n = 210,000) | AID 1458, 2008; also: % of control where 0% means no effect; nearly all actives have a fitted effect of over 55% in size
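HEK293 cells carry an SMN2 […]–luciferase reporter in which exon 7 inclusion puts luciferase in frame. Cells were plated 10-12 h before compound addition, then incubated 30-36 h at 37C. ONE-Glo luminescence was read; sodium butyrate at 4.5 mM final served as control.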
Rab9 promoter act: qHTS Assay for Rab9 Promoter Activators. Huh7 Rab9 promoter-luciferase reporter, luminescence, 24 h. Potency, µM (series often up to 9.22 µM), for the others: top-dose activation, negative = inhibition, actives largely listed as activators. actives 2.8% (n = 320,000). AID 485297, 2010; also: % of control where 0% means no effect; nearly all actives have a fitted effect of over 60% in size
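Quantitative HTS format; Huh7 Rab9-luciferase reporter cells (1500/well) receive compound 2 h post-plating, incubate 24 h at 37 °C, then get luciferase reagent for 10 min before luminescence reading.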
NPC1 prom act: qHTS Assay for NPC1 Promoter Activators | Potency, µM (top dose mostly 9.22 µM), inactives show top-dose activation, actives largely listed as activators | actives 2.4% (n = 320,000) | Huh7 NPC1 promoter luciferase reporter, 24 h; also: % of control where 0% means no effect; nearly all actives have a fitted effect of over 60% in size
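Huh7 cells stably carrying NPC1 promoter–luciferase, plated in Opti-MEM with 10% FBS for 2 h, were exposed to compound in DMSO for 24 h at 37 °C; luciferase reagent was added for 10 min and luminescence read.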
FLuc modulator: qHTS profiling assay for firefly luciferase inhibitor/activator using purifed enzyme and Km concentrations of substrates (counterscreen for miR-21 project); AID 588342, 2011; actives 6.9% (n = 360,000); purified FLuc, Km substrates, luminescence inhibition; Potency, µM (series often up to 57.5 µM), inactives show at the highest dose activity change, negative = inhibition, usual class: inhibitors;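 also: plate controls were vehicle for no effect and reference inhibitor for full effect; nearly all actives have a fitted effect of over 55% in size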
Target sequence (P08659 whole entry, looked up): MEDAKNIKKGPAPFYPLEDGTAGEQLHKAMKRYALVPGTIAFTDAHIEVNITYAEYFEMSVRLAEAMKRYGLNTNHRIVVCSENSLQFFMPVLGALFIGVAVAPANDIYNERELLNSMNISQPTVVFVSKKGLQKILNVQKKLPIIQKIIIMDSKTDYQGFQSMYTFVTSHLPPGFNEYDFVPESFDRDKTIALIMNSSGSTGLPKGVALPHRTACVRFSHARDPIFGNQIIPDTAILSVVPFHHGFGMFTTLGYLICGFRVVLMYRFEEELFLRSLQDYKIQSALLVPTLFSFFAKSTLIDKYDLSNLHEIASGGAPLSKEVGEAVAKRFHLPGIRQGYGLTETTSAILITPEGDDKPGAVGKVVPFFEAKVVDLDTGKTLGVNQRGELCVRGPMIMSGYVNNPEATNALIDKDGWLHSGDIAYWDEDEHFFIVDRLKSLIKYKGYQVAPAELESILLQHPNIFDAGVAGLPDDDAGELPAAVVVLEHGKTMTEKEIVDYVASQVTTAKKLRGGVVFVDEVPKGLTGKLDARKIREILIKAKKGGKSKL
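Purified P. pyralis luciferase, 10 nM final, with Km-level 10 uM D-luciferin and 10 uM ATP in 50 mM Tris acetate pH 7.5, 10 mM Mg acetate, 0.01% Tween-20, 0.05% BSA; 6-point qHTS titration about 60 µM downward; luminescence read.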
ELG1 genotoxic: qHTS screen for small molecules that induce genotoxicity in human embryonic kidney (HEK293T) cells expressing luciferase-tagged ELG1; Potency, µM (series often up to 46 µM), for inactives: at the highest dose activity change, positive = activation, actives largely listed as activators; actives 1.3% (n = 330,000); HEK293T ELG1-luciferase reporter, luminescence, 16 h; also: % of control where 0% means no effect; nearly all actives have a fitted effect of over 60% in size
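Genotoxic stress is detected as increased luminescence from luciferase-tagged ELG1 in HEK293T cells, measured with ONE-Glo after a 16 hr treatment at 37 °C.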
p53 reactivation: qHTS assay for re-activators of p53 using a Luc reporter; Potency, µM (doses to about 92.2 µM), inactives show at the highest dose activity change, positive = activation, most hits filed as activators; AID 504706, 2011; H1299 p53-A138V BP100-luciferase reporter, luminescence, 24 h; actives 0.063% (n = 320,000); also: % of control where 0% means no effect; nearly all actives have a fitted effect of over 45% in size
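p53-null H1299 cells stably carrying temperature-sensitive p53-A138V and a BP100-luciferase reporter were pinned with compounds (4-point, 1:5 series) and held 24 hrs at 37 deg C. Luminescence was read 10 min after detection reagent.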
* = called active by the depositor; ? = inconclusive; / = not tested or not shown; [ ] = dose if it differs, or a comment. Sampled rows, rich in hits. Any-hit rate of the full collection: about 7.3%. Calls follow the shape of the dose curve; as a rule, active = well fitted curve in the direction sought with a large enough effect; inconclusive = small, poorly fitted or top-dose-only effect, or another doubt; inactive = no such curve, though single readings can be large; an effect the other way counts as inactive or inconclusive. Potency is read from the fitted curve at half-maximal effect.

SMILES	SMN2 splice enh	Rab9 promoter act	NPC1 prom act	FLuc modulator	ELG1 genotoxic	p53 reactivation
CCOC(=O)C(C(=O)OCC)c1c([N+](=O)[O-])c(=O)n2c3c(cccc13)CCC2	/	-3.5%	-0.4%	1.1%	-1.1%	9.1%
CS(=O)(=O)Nc1cccc(-c2ccc3ncnc(Nc4ccc(F)cc4)c3c2)c1	2.8%	/	/	/	/	/
CCOC(=O)C1=C(C)C/C(=N\NC(=O)c2ccccc2O)CC1	/	?	?	7.57µM*	25.9%	12.2%
CN(C)c1c(F)cc(-c2nn[nH]n2)cc1F	/	3.7%	1.3%	15.1µM*	15.4%	6.2%
C/C(=N\NC(=O)c1ccccc1)c1c(C)[nH]n(-c2ccccc2)c1=O	/	-19.9%	-25.2%	-12.9%	4.2%	-3.7%
CCOC(=O)c1c(C)[nH]c(C(=O)OCC(=O)NCc2ccccc2)c1C	/	/	/	/	0.1%	0.6%
COc1ccc(Nc2cc(C(=O)NCc3ccccc3OC)c3ccccc3n2)cc1	/	/	/	10.7µM*	/	/
O=C(COC(=O)c1ccccc1-n1cnnn1)c1ccc(F)cc1	/	-2.7%	5.7%	6.01µM*	?	?
CCCNC(=O)NNC(=O)c1cc(-c2ccc3c(c2)OCO3)nc2ccccc12	/	-7.3%	1.0%	13.5µM*	0.5%	-3.6%
O=C(CNC(=O)c1ccc(F)cc1)OCc1cc(=O)n2nc(C3CC3)sc2n1	/	/	/	-5.3%	/	/
COc1ccc(NC(=O)Nc2ccc3nccnc3c2)cc1	?	0.398µM*	3.16µM*	4.26µM*	13.0%	/
CC(C)(C)c1ccc(C(=O)NNC(=O)CCC(=O)Nc2ccccc2)cc1	/	6.3%	10.6%	3.38µM*	17.1%	?
COc1ccc(/C=C2\CCCc3c2nc2ccccc2c3C(=O)O)cc1OC	/	3.1%	1.0%	?	7.6%	3.4%
Cn1cccc1C(=O)N1CCC2(CCN(C(=O)Nc3cccc(C#N)c3)CC2)CC1	-35.4%	/	/	/	/	/
Clc1cccc(N/N=C/c2ccncc2)c1	?	?	25.6%	16.9µM*	?	0.4%
COc1ccc(OC)c(CCNC(=O)CN2C(=O)COc3ccc(S(=O)(=O)N4CCC(C)CC4)cc32)c1	?	/	/	2.8%	/	/
COc1cc(OC)c(N(C)C(=O)Cn2ncc3c([nH]c4ccccc43)c2=O)cc1Cl	/	/	/	0.5%	/	/
CCN(CC)c1ccc(/C=C2/SC(=O)N(C(C)C)C2=O)o1	20.6%	24.0%	25.5%	21.3µM*	-13.2%	-18.5%
CC(C)(C)c1ccc2c(c1)OC(C(=O)N/N=C\c1ccccn1)CO2 (configuration not stated)	-5.4%	-2.0%	0.3%	-16.3%	-5.2%	2.3%
COC(=O)[C@@]1(Cc2ccccc2)[C@H]2c3cc(C(=O)N4CCCC4)n(CC4CC4)c3C[C@H]2CN1C(=O)c1ccccc1	-12.5%	/	/	/	/	/
COc1ccc(N(C)S(=O)(=O)c2cccc(C(=O)OC(C(=O)Nc3cc(C)cc(C)c3)c3ccccc3)c2)cc1 (configuration not stated)	15.8µM*	-1.7%	12.4%	5.7%	-1.8%	1.6%
CS(=O)(=O)c1cccc(C(=O)Nc2ccc3c(c2)OCCCO3)c1	/	3.55µM*	?	15.1µM*	?	?
O=C(c1c(O)c2ccc(Cl)cc2[nH]c1=O)C1CC1	-7.6%	/	/	/	/	/
CC(C)c1ccc(/C=N/NC(=O)c2c(Cl)cnn2C)cc1	8.91µM*	2.82µM*	3.16µM*	0.675µM*	18.4µM*	?
COc1ccccc1NC(=O)CSC1=Nc2ccccc2C2=NC(CCC(=O)NCc3ccco3)C(=O)N12 (configuration not stated)	/	/	/	1.0%	/	/
SMILES	SMN2 splice enh	Rab9 promoter act	NPC1 prom act	FLuc modulator	ELG1 genotoxic	p53 reactivation
O=c1c(C=NCCCn2ccnc2)c(-c2ccccc2)[nH]n1-c1nc2ccccc2s1	/	2.1%	-4.1%	16.9µM*	?	?
COc1cccc(C(=O)Nc2ccc(C(=O)OCc3cc(=O)n4nc(C5CC5)sc4n3)cc2)c1	/	/	/	-0.2%	/	/
CC1CCc2c(sc(NC(=O)c3ccco3)c2C(=O)O)C1 (configuration not stated)	/	-48.7%	?	7.57µM*	9.8%	?
CC(C)CCNC(=O)c1ccc(-c2ccccc2)cc1	7.94µM*	3.55µM*	?	9.53µM*	?	4.6%
CCN(CC)c1nc2c(S(=O)(=O)c3ccc(C)cc3)nnn2c2ccsc12	/	/	/	-8.6%	/	/
COc1ccc([C@]23Cc4cc(C#N)ccc4C(O2)c2c(cc(C)n(-c4ccccc4)c2=O)O3)cc1	/	-6.2%[1.84 µM]	0.7%[1.84 µM]	3.4%[11.5 µM]	/	/
NCCC[C@@H](CC(=O)N[C@@H]1CCCC[C@H]1C(=O)N[C@H](CC(=O)N[C@@H](CCC(=O)O)CC(=O)O)Cc1ccccc1)NC(=O)C[C@H](CO)NC(=O)[C@@H]1CCCC[C@H]1N	13.4%	/	/	/	/	/
Cc1cc(N2CCCCC2)nc2ccccc12	0.1%	-1.4%	-2.3%	?	1.5%	2.6%
O=C(Nc1ccc(N2CCCC2=O)cc1)c1cccc(F)c1	7.08µM*	3.16µM*	1.58µM*	5.36µM*	2.91µM*	?
CN(c1ccccc1)S(=O)(=O)c1nnc(NC(=O)c2cccs2)s1	/	/	/	1.07µM*	/	/
CCOc1ccc(NC(=O)Cn2nnc(C(=O)NCCc3ccc(OC)c(OC)c3)c2N)cc1	-8.8%	4.9%	1.9%	-0.8%	-0.6%	-3.0%
CCn1c(SCC(=O)c2cccs2)nnc1-c1ccco1	-0.8%	21.0%	17.3%	21.3µM*	17.3%	?
CC(C)c1cc(C(=O)Nc2ccc3c(c2)OCO3)no1	7.08µM*	1.58µM*	2.82µM*	3.38µM*	2.06µM*	?
O=C1NC(=O)/C(=C/c2ccc(O)cc2)S1	/	?	29.8%	15.1µM*	?	17.5%
COc1ccc(C)cc1S(=O)(=O)Nc1cccc(-c2ccc(N3CCC(C)CC3)nn2)c1	/	/	/	2.39µM*	/	/
CCCCNS(=O)(=O)c1ccc2nc(-c3cccnc3)cc(C(=O)NCCC)c2c1	/	/	/	-3.1%	/	/
COc1ccc(-c2cc(C(=O)c3c(N)n(C)c(=O)n(C)c3=O)c3ccccc3n2)cc1OC	/	24.3%	9.1%	9.53µM*	?	4.4%
O=C(Nc1ccc(Cl)cc1)N1CCc2ccccc2C1	/	2.6%	-1.0%	?	-3.7%	-2.6%
CCNc1nc(N)c(C(=O)c2ccc(Cl)s2)s1	20µM*	3.55µM*	?	9.53µM*	?	?
Cc1cc2nc(-c3ccccn3)c(-c3ccccn3)nc2cc1C	/	13.6%	?	4.78µM*	?	7.3%
CCCCNc1ncnc2c1cnn2-c1ccc(Cl)cc1	5.01µM*	?	?	2.69µM*	2.31µM*	?
CCCCN1CC(=O)N2[C@H]3c4ccc(OC)cc4OC[C@@H]3[C@H](c3ccccc3)[C@]2(C)C1=O	/	1.8%	1.0%	-0.8%	0.1%	-4.7%
COc1cc(O)ccc1-c1nc2cc(C)ccn2c1Nc1ccccc1C	?	/	/	-20.6%	/	/
Cc1ccc(Oc2ccc(NC(=O)c3ccco3)cc2)cc1	2.0%	?	3.16µM*	26.9µM*	?	13.7%

Screens: PubChem BioAssay, National Center for Advancing Translational Sciences (NCATS)
